# Test results from PubChem BioAssay AID2685 (National Center for Advancing Translational Sciences (NCATS), 2010).
# The campaign covered roughly 320,000 compounds. About 2,100 (0.66%) were called active. Inconclusive results (about 53%) are left out. Calls come from the whole dose curve; as a rule, active = well fitted inhibition curve with a large enough effect in the signal ratio, with a control signal flat (not every such curve was filed as active); inconclusive = small, poorly fitted or top-dose-only effect, or effect the other way, or a change in a side signal; inactive = flat fitted curve, though single readings scatter; the % refers to the signal ratio. The entries come from a sample that favours actives as a whole.
# Assay: qHTS Assay for Lipid Storage Modulators in Drosophila S3 Cells;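 for cell number change: cells counted by Cell Tracker Red CMTPX staining in the red channel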; for lipid storage change, negative = inhibition: % is set by controls: 0 for no effect and ±100 for the full control effect
# Conditions: BODIPY lipid droplet fluorescence, 18-24 h, cells fed with added oleic acid; cell number change: measured here: cell count max response; series mostly up to 46.1 µM; lipid storage change, negative = inhibition: at the top concentration
# How it was run: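 Laser-scanning cytometry quantifies lipid droplet accumulation (500–530 nm total intensity; droplet/cell object ratio) in oleic acid-fed (400 uM added) Drosophila S3 cells treated with a concentration series. 20 uM Triacsin C defined 100% inhibition.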
# Potency is the fitted concentration of half-maximal effect.
Structure (SMILES),"lipid storage change, negative = inhibition",cell number change [%],outcome,Potency
Cc1nn(-c2ccccc2)c(C)c1S(=O)(=O)O,28.4% (inactive),-1.62,,
NC(=O)CSc1nc(N)c2c3c(sc2n1)CCCCC3,,-16.5,inactive,
O=C(CCN1CCCCC1)Nc1ccccc1,-20.5% (inactive),-23.3,,
O=C(O)CC1C(=O)NCCN1CCCc1ccccc1 (stereo not drawn),,,inactive,
COc1ccc2c(=O)c3ccccc3oc2c1,-3.99% (inactive),-11.6,,
CCCCn1c(=N)n(CC(=O)O)c2ccccc21,-7.08% (inactive),-0.932,,
Cc1c(N=Cc2cccnc2)c(=O)n(-c2ccccc2)n1C,1.15% (inactive),7.08,,
CCn1c(CNC(=O)COc2c(C)cccc2C)nnc1SCC(=O)Nc1nccs1,11.3% (inactive),-11,,
CN=C1SC(CC(=O)Nc2ccc(F)cc2F)C(=O)N1/N=C/c1ccc(OC(F)F)c(OC)c1 (stereo not drawn),-6.72% (inactive),8.82,,
O=C1O/C(=C\C(=O)N2CCOCC2)c2ccccc21,7.9% (inactive),1.94,,
COc1ccccc1-n1cnnc1SCC(=O)N1CCOCC1,,-10.4,,0.0146 µM (active)
Cc1ccc(C(C)C)c(OCCCN2CCc3ccccc3C2)c1,,-26.9,,14.6 µM (active)
N#Cc1cn(Cc2ccccc2)c(=O)[nH]c1=O,-14.4% (inactive),17.6,,
CCN(CC)CCCNC(=O)CSc1nc(-c2ccc(F)cc2)cc(C(F)(F)F)n1,0.643% (inactive),4.94,,
CC1CCN(c2ccccc2NC(=O)c2ccc([N+](=O)[O-])o2)CC1,20.1% (inactive),8.97,,
COc1ccc(NCc2nnc(SCC(=O)Nc3ccc(OC)cc3OC)o2)cc1,8.16% (inactive),8.92,,
O=C(Cc1ccccc1)NC(NC(=S)Nc1cc(Cl)ccc1Cl)C(Cl)(Cl)Cl (stereo not drawn),,-5.82,inactive,
CCN(CC(=O)NCc1ccc(F)cc1)C(=O)c1cccnc1SC,22.9% (inactive),23.4,,
COc1cccc(NS(=O)(=O)CC23CCC(CC2=O)C3(C)C)c1 (stereo not drawn),,-15,,3.66 µM (active)
Cc1ccnc(NC(=O)c2ccc(Br)s2)c1,1.19% (inactive),12.2,,
CC(Sc1nccn1C)C(=O)c1ccc(Br)cc1 (stereo not drawn),,8.97,,18.4 µM (active)
Cc1cc[n+](C2=C([O-])c3ccccc3C(=O)/C2=N\S(=O)(=O)c2cccs2)cc1C,,-25.5,,8.2 µM (active)
CN1/C(=C\C(=O)C(F)F)C(C)(C)c2ccccc21,,,inactive,

Structure (SMILES),"lipid storage change, negative = inhibition",cell number change [%],outcome,Potency
CC1=[N+]([O-])C(C)(C)C(C)N(O)C1=O (stereo not drawn),-12.1% (inactive),1.53,,
Nc1ncc(-c2nnnn2-c2ccc(Cl)cc2)c(-c2ccc(Cl)cc2)n1,-8.48% (inactive),22.6,,
O=C(CCCc1ccccc1)N1CCc2ccccc21,3.79% (inactive),4.72,,
CCOCCOc1cccc(C(=O)NC(C)c2ccc3ccccc3c2)c1 (stereo not drawn),,-6.8,,13 µM (active)
O=C(CCCCC(=O)NCCc1ccccc1)NCCc1ccccc1,-26.6% (inactive),-15.5,,
CC(Sc1ccccc1)C(=O)N1CCN(S(=O)(=O)c2ccccc2F)CC1 (stereo not drawn),-1.62% (inactive),-14.5,,
Cc1ccc2nc(SCC(=O)Nc3ccc(Br)cc3)nc(=O)n2c1,-21.1% (inactive),-15.9,,
CCOC(=O)Cc1csc(NS(=O)(=O)c2ccc(C(F)(F)F)cc2)n1,8.18% (inactive),3.37,,
Cn1c(=O)[nH]c(=O)c2c1nc(SCCN1CCCCC1)n2Cc1ccccc1,,,inactive,
CCCc1cc2c(=O)c(-c3ccccn3)c(C)oc2cc1O,11.3% (inactive),-9.21,,
O=C1/C(=C\c2cccs2)Sc2ccc3ccccc3c21,,-14.8,,16.4 µM (active)
O=C(COC(=O)C1CC1)NCc1ccccc1,7.58% (inactive),,,
COc1ccccc1-c1nnc(C2CCN(S(=O)(=O)c3ccccc3[N+](=O)[O-])CC2)o1,-28.1% (inactive),,,
Cc1ccc(C(=O)NCCNC(=O)c2ccco2)cc1C,,19.6,inactive,
CCOc1ccc(NC(=O)COc2ccc3c(c2)CCC3)cc1OC,0.757% (inactive),-12.3,,
Cc1nc2ccccn2c1C(=O)c1ccccc1,,15.8,inactive,
Cc1nc(C)c(C(=O)Nc2ccccc2)s1,,13.8,inactive,
CNC(=S)NNC(=O)Cn1ccc(C)n1,-2.88% (inactive),-2.68,,
O=C(N/N=C/c1ccccn1)c1cc(-c2ccncc2)nc2ccccc12,24.3% (inactive),0.674,,
COc1ccc(NC(=S)N(CCc2nc3cc(C)c(C)cc3[nH]2)Cc2cccnc2)cc1,-8.97% (inactive),,,
O=C(O)C1C2C=CC(O2)C1C(=O)Nc1ccc(S(=O)(=O)N2CCc3ccccc32)cc1 (stereo not drawn),18.4% (inactive),-9.33,,
COc1cccc(/C=N/NC(N)=S)c1OS(=O)(=O)c1ccccc1,-5.43% (inactive),-16.4,,
CCc1nc(SCC(=O)Nc2ccc(F)cc2)c2c(=O)n(C)c(=O)n(C)c2n1,-28.8% (inactive),7.11,,

Structure (SMILES),"lipid storage change, negative = inhibition",cell number change [%],outcome,Potency
O=C(CSc1ccc(-c2ccccn2)nn1)N1CCCC1,5.39% (inactive),4.79,,
Cc1cc(Cl)ccc1NC(=S)NCc1ccco1,-3.05% (inactive),-9.3,,
CC12CN3CCN(CC(C3)C1(O)CN1CCOCC1)C2 (stereo not drawn),,0.875,,4.61 µM (active)
COc1cc2c(cc1OC)C(c1cccc(Cl)c1Cl)CC(=O)N2 (stereo not drawn),,-12.7,inactive,
CCOc1ccc(C(C)=O)cc1COc1ccc(-c2nnco2)cc1,,,,1.84 µM (active)
N=c1c(C(=O)NCC2CCCO2)cc2c(=O)n3ccccc3nc2n1C1CCCCC1 (stereo not drawn),,-7.39,inactive,
COc1ccc(CNC(=O)CN(Cc2ccc(Cl)cc2)S(=O)(=O)c2ccccc2)cc1,,26.1,,20.6 µM (active)
O=C(O)CCCCCCCCCC[n+]1ccccc1,-6.38% (inactive),3.19,,
COCC(=O)Nc1cc(C(=O)NCC(C)C)ccc1Cl,12.1% (inactive),4.26,,
O=C(NP(=O)(N1CCCC1)N1CCCC1)C1=C(N2CCOCC2)/C(=C/c2cccc([N+](=O)[O-])c2)CC1,19.1% (inactive),,,
Nc1cc([N+](=O)[O-])ccc1O,,-17.1,,9.2 µM (active)
COc1ccccc1C(=O)N1CCN(Cc2nc(CC3CC3)no2)CC1,-0.676% (inactive),10.8,,
C=CCc1ccccc1OCCn1nnc2ccccc21,,-12.8,inactive,
COC(=O)c1ccc(S(=O)(=O)N2CCCN(Cc3cccc(Br)c3F)CC2)n1C,25.4% (inactive),,,
COC(=O)c1ccc(N2C(=O)c3cc(N4CCOCC4)c([N+](=O)[O-])cc3C2=O)cc1,,0.29,inactive,
CCCCCCCCOC(=O)CCn1[nH]c(=O)c2ccccc2c1=O,11.7% (inactive),-16.3,,
O=C(COC(=O)c1cc(Cl)ccc1Cl)NCCN1C(=O)CSC1=O,9.78% (inactive),-6.51,,
CC(C)NC(=O)CCCOc1ccc(Cl)cc1Cl,2.67% (inactive),5.02,,
Cc1ccc(NC(=S)N2CCC(N(C)CC3CCCO3)CC2)cc1 (stereo not drawn),1.85% (inactive),14.9,,
CN(CC1CCCO1)S(=O)(=O)c1ccc(C(=O)Nc2ccc(F)cc2)cc1 (stereo not drawn),,-21.7,,23.1 µM (active)
COc1cnc(-c2ccccc2)nc1Oc1ccccc1C,,-26.8,,5.17 µM (active)
CCOc1ccc(S(=O)(=O)N2CCC(C(=O)N3CCN(Cc4ccccc4)CC3)CC2)cc1,-20.9% (inactive),-0.232,,
COC(=O)[C@@]12CCCCN1[C@H](c1ccc(SC3CCCCC3)cc1)[C@H]1C(=O)N(C)C(=O)[C@H]12,11.4% (inactive),,,

Structure (SMILES),"lipid storage change, negative = inhibition",cell number change [%],outcome,Potency
O=C(O)CC(Cc1ccc(Br)cc1)C(=O)O (stereo not drawn),26.3% (inactive),-24.7,,
Cc1cc(C(=O)COC(=O)/C=C/c2cccc(Br)c2)c(C)n1C,-6.39% (inactive),,,
CC(C)(C)n1nc2c(c1NC(=O)c1ccc(Br)o1)CS(=O)C2 (stereo not drawn),-2.21% (inactive),12.2,,
CC(=O)Nc1ccc(S(=O)(=O)Nc2nc3ccc(C)cc3s2)cc1,8.73% (inactive),6.47,,
CC(=C\c1ccccc1)/C=C1/SC(=S)N(CCC(=O)O)C1=O,-4.15% (inactive),5.93,,
CC1=C(C(=O)Nc2ccc(C)cc2)C(c2ccc(N(C)C)cc2)NC(=O)N1 (stereo not drawn),9.61% (inactive),-1.82,,
CC(=O)c1cccc(NC(=O)/C=C/c2ccc([N+](=O)[O-])s2)c1,-0.322% (inactive),-6.6,,
COc1ccc(C2/C(=C(\O)c3ccc(OC)c(Cl)c3)C(=O)C(=O)N2CCN(C)C)cc1 (stereo not drawn),-3.93% (inactive),7.61,,
CC1CC(NC(=O)c2cc3c(=O)n4ccccc4nc3n2C)CC(C)(C)C1 (stereo not drawn),,3.3,,18.4 µM (active)
Cc1ccsc1-c1nc(CN2CCCC2c2ccc(F)cc2)c(C)o1 (stereo not drawn),8.98% (inactive),4.95,,
COC(=O)[C@@H](NC(=O)NCc1ccccc1F)C(C)C,,-6.12,,25.9 µM (active)
CC1(C)CC(O)C(C)(C)N1O (stereo not drawn),-10.4% (inactive),0.759,,
CCN(CC)c1nc(SCC(=O)O)nc(N(CC)CC)n1,,,inactive,
O=C(NCC1CCN(C(=O)c2ccc([N+](=O)[O-])cc2)CC1)C(=O)Nc1ccccc1,-6.82% (inactive),-0.701,,
CSc1cccc(NC(=O)C2CCN(S(=O)(=O)c3ccc4c(c3)NC(=O)CO4)CC2)c1,,,inactive,
O=C(Cn1cnc2c(cnn2-c2ccccc2)c1=O)N1CCOCC1,-9.53% (inactive),,,
N#CC(C(=O)Nc1ccccc1)=C1CCCCC1,,,inactive,
COc1cc2c(cc1OC)CN(C(=S)Nc1ccc(C)cc1C)CC2,-12.4% (inactive),-5.84,,
CCN(CC)CCNC(=O)c1ccc(NC(=O)c2ccc(F)cc2F)cc1,0.115% (inactive),0.662,,
CC(=O)Oc1ccc(N2C(=O)[C@@H]3[C@H](C2=O)[C@H]2c4ccccc4C=NN2[C@@H]3C(C)=O)cc1,5.49% (inactive),17.5,,
CCN1CCN(Cc2ccc(NC(=O)c3ccc(C)c(NC(=O)c4ccnnc4)c3)cc2C(F)(F)F)CC1,15.2% (inactive),,,
CCC(=O)Nc1ccc(NC(=O)CSc2nnnn2-c2ccc3c(c2)OCCO3)cc1,7.85% (inactive),5.29,,
CCC(=O)N1CCN(c2ccccc2NC(=O)c2ccc([N+](=O)[O-])o2)CC1,,-1.26,,10.3 µM (active)
